# Source: PubChem BioAssay
# Where “and” joins values, the source holds several entries; their conditions need not be identical. Equal values may be shown once. Inconclusive results are not listed. For some assays here: Entries with a potency or affinity are not part of this list. Calls of active or inactive are those of the source.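 How the source made its calls, unless noted: active means normalized viability below 100% at a tested concentration; inactive means the rest.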
# Experiments:
# [1] = polyglutamine-triggered caspase-3 activation inhibitors, cell-based (AID 1583); details: polyglutamine-induced caspase-3 activation, cell assay; stronger effect = higher value;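 tested at 10 µM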
# [2] = suppressors of polyQ aggregation in yeast, 75Q-TubU reporter (AID 1593); details: Yeast 75Q polyglutamine aggregation reporter
# [3] = rescue of polyQ-huntingtin neuronal dysfunction in worms, whole organism, C. elegans mechanosensory neurons, N-terminal huntingtin (AID 1599); details: touch response, stronger effect = higher value
# [4] = inhibitors of mitochondrial cytochrome c release, biochemical, purified mitochondria (AID 1603); details: stronger effect = lower value;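 further: mouse liver mitochondria challenged with calcium chloride; signal normalized to the plate average as 100%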
# [5] = inhibitors of polyQ protein aggregation (AID 1604); details: polyglutamine-induced protein aggregation inhibition assay; stronger effect = higher value; tested at 2.5 µM
# [6] = enhancers of glutamate uptake in motor neurons, MN-1 cell line (AID 1612); details: MN-1 motor neuron cells, stronger effect = higher value;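 further: tested at 1 µM final; 0% = mean of DMSO vehicle wells on each plate; positive means more glutamate uptake than control and negative means less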
# [7] = suppressors of polyglutamine aggregation in yeast, 75Q-TubH (AID 1616); details: S. cerevisiae 75Q-TubH polyglutamine aggregation suppression; stronger effect = higher value
# [8] = target: 6-phosphogluconate dehydrogenase, decarboxylating (Homo sapiens) (UniProt P52209); experiment: 6PGD enzyme inhibitors, primary screen, biochemical, human, recombinant enzyme, NADPH absorbance (AID 1159550;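 active means at least 20% inhibition of 6-phosphogluconate dehydrogenase activity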); details: recombinant 6PGD, NADPH absorbance 341 nm; at 10 µM; stronger effect = higher value
# 6-phosphogluconate dehydrogenase, decarboxylating (Homo sapiens), sequence (P52209 whole entry, looked up): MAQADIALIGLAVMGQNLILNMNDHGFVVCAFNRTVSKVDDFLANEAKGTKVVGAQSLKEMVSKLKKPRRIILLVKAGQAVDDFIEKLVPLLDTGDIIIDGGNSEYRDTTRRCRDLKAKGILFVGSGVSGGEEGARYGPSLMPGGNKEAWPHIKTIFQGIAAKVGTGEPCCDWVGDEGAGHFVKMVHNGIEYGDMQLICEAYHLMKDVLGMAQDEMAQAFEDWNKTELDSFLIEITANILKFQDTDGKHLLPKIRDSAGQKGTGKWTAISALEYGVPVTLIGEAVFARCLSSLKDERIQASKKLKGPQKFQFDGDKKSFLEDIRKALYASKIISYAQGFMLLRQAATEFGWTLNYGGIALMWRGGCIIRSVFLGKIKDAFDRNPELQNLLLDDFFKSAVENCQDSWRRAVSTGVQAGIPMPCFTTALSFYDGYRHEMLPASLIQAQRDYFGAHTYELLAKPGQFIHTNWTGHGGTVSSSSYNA
# [9] = differential killing of epithelial or mesenchymal cells, primary screen, imaging, PC-3E GFP, TEM4-18 mCherry, co-culture (AID 1345086;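 active means compounds killing one labelled cell type while sparing the other, by normalised counts and ratio limits, not self-fluorescent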;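 on all read-outs here: cells exposed to compound for 72 h before imaging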;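 on red/green cell ratio (normalised): normalised mesenchymal count divided by normalised epithelial count so high means epithelial killing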); details: imaging cell counts, at 1 µM; for red/green cell ratio (normalised): actives lie on both sides, counts scaled to control wells, 1 = unselective
# [10] = SU-DIPG-VI glioma cell viability, MIPE4.0 library, CellTiter-Glo luminescence, qHTS (AID 1347066; cut-off not given, nearly all actives have AC50 up to about 30 µM;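 further: cells exposed to compound for 48 hours before readout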); details: CellTiter-Glo ATP luminescence
# [11] = sensitizers of A549 cells to miR-34 induction, primary screen, imaging, A549 dox-inducible miR-34, nuclei and caspase counts (AID 1347080;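 active means compounds whose cell count with miR-34 switched on is under 0.7 times the count with it off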); details: A549 miR-34 inducible, Hoechst nuclei count, 48 h
# [12] = survival rescue of mitochondrial mutant cells in low glucose, primary screen, MELAS cybrids, Rieske KO mouse fibroblasts, CellTiter-Glo (AID 1508586;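 active means mean z-score across replicates of 1.96 or higher in either the MELAS or the Rieske mutant cell line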;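 further: z relative to plate mean and SD of compound and empty wells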)
# [13] = target: Mitogen-activated protein kinase 7 (Homo sapiens) (UniProt Q13164); experiment: ERK5 transactivation activators in reporter cells, primary screen, cell-based, HTS (AID 1508626;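 active means luciferase signal above three times the same-plate solvent-only control wells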;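 further: luciferase driven by Gal4-ERK5 fusion binding five Gal4 sites before minimal TATA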); details: HeLa Gal4-ERK5 transactivation, 18 h, at 5 µM, stronger effect = higher value
# Mitogen-activated protein kinase 7 (Homo sapiens), sequence (Q13164 whole entry, looked up, the tested form may be a part): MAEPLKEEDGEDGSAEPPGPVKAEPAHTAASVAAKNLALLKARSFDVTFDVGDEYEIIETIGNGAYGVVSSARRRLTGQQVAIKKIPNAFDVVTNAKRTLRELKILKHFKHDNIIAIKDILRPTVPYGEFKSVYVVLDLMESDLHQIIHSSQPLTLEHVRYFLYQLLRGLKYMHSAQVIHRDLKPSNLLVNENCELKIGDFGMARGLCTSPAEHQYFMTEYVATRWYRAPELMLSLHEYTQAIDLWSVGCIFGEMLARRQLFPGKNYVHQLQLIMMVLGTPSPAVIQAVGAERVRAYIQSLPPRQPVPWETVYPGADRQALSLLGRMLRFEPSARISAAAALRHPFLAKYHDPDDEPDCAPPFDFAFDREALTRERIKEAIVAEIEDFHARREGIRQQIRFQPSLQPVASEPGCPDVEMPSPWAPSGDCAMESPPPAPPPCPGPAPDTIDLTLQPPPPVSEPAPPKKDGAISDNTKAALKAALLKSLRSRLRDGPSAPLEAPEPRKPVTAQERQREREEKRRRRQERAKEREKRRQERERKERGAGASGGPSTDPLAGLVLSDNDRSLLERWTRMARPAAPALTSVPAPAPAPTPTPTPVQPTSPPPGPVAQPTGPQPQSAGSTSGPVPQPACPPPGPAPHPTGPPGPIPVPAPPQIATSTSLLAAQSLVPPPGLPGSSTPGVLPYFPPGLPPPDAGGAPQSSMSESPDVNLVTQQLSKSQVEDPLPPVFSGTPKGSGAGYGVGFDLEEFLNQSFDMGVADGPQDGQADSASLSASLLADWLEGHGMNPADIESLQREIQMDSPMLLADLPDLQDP
# [14] = hESC survival regulators, cell-based (AID 493140; call rule not given here;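 further: cells exposed to compounds for four days before counting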); details: human embryonic stem cell survival screen; stronger effect = higher value
# [15] = liver-stage malaria parasite growth inhibition, primary screen, cell-based, HepG2, luciferase luminescence, HepG2 viability (AID 624349; in the data active means parasite load remaining mostly below about 12%, no sharp cut-off; inactive means mostly above about 10%;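 further: 100% = mean of DMSO negative control wells on the same plate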); details: P. berghei liver stage in HepG2, luciferase luminescence, concentration not given here; parasite load remaining: stronger effect = lower value; viability: measured here: HepG2 viability without parasites
# [16] = target: NAD(+) hydrolase SARM1 (Homo sapiens) (UniProt Q6SZW1); experiment: SARM1 TIR NADase inhibitors, cell lysate, NAD-Glo luminescence (AID 1508614;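 active means compound whose remaining NAD level is above about 45 nM, limit read from the data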); details: SAM-TIR HEK293T lysate NADase, at 1 µM, stronger effect = higher value
# NAD(+) hydrolase SARM1 (Homo sapiens), sequence (Q6SZW1 whole entry, looked up): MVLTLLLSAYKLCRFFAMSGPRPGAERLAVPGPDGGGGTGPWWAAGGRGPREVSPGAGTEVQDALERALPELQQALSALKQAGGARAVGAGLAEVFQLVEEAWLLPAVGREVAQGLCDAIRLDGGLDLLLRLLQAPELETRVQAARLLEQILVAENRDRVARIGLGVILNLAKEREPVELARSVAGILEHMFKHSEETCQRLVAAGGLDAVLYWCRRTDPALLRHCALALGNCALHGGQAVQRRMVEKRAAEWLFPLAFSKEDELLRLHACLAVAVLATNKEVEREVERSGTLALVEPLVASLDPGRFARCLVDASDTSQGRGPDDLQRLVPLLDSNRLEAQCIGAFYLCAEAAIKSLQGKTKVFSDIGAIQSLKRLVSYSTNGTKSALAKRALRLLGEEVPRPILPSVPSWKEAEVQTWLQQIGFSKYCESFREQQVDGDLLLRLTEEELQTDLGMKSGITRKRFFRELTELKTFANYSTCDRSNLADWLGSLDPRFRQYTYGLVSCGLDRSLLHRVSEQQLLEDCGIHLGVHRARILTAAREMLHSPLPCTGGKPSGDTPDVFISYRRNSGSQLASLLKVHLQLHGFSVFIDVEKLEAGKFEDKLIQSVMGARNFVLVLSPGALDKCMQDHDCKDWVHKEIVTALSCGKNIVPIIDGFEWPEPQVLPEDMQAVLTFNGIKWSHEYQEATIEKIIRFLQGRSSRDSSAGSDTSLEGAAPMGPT
# [17] = viability rescue of complex I mutant cybrids, primary screen, cell-based, galactose medium, ATP luminescence (AID 1645843;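 active means z-score of at least 1.8 in each of two replicates, scored against plate mean and spread of sample wells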;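 further: positive z means more ATP and so rescue of galactose-driven cybrid death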); details: complex I mutant cybrid cells, 72 h, stronger effect = higher value
# [18] = ovarian cancer cell viability with rucaparib, profiling panel, oncology-focused library, rucaparib conditional (AID 1508598); details: patient-derived ovarian cancer cells, CellTiter-Glo viability, 144 h, stronger effect = lower value
# [19] = measured here: epithelial PC-3E GFP cell survival
# [20] = measured here: mesenchymal TEM4-18 mCherry cell survival
# [21] = stronger effect = lower value, cell number ratio, induced over uninduced
# [22] = measured here: relative caspase fold change +Dox/-Dox
# [23] = measured here: total cells with miR-34 induction, stronger effect = lower value
# [24] = measured here: total cells without miR-34 induction
# [25] = MELAS cybrid survival, CellTiter-Glo 48 h, stronger effect = higher value
# [26] = Rieske KO mouse fibroblast survival, CellTiter-Glo 72 h
smiles,measurement,setting,value
COc1ccc(-c2coc3cc(O)cc(O)c3c2=O)cc1,inhibition,[1],-2.46%
same,score,[2],1.27
same,rescue above control,[3],4
same,cytochrome c release ratio,[4],2.73
same,inhibition of aggregation,[5],22.4%
same,glutamate uptake change,[6],10.2%
same,aggregation suppression score,[7],1.01
same,inhibition,[8],17.9% (inactive)
same,red/green cell ratio (normalised),[9],0.99 (inactive)
same,normalised cell number,[9]; [19],1.32
same,normalised cell number,[9]; [20],1.3
same,outcome,[10],inactive
same,fold change,[11]; [21],0.896 (inactive)
same,fold change,[11]; [22],0.917
same,cell count,[11]; [23],7900
same,cell count,[11]; [24],8810
same,z-score,[12]; [25],-0.162 (inactive)
same,z-score,[12]; [26],-1.4
same,luciferase signal,[13],16 AU (inactive)
C1CCc2nnnn2CC1,survival,[14],27.4 (inactive)
same,parasite load remaining,[15],23.8% (inactive) and 86.6% (inactive) and 79.3% (inactive)
same,viability,[15],50.2% and 91.9% and 103%
same,inhibition,[8],10.8% (inactive)
same,red/green cell ratio (normalised),[9],1.25 (inactive)
same,normalised cell number,[9]; [19],1.11
same,normalised cell number,[9]; [20],1.38
same,z-score,[12]; [25],-0.00315 (inactive)
same,z-score,[12]; [26],-0.232
same,remaining NAD,[16],10 nM (inactive)
same,luciferase signal,[13],96 AU (inactive)
same,z-score,[17],0.7 (inactive) and 0.6 (inactive)
Cc1cc(O)c2c(c1)C(=O)c1cccc(O)c1C2=O,inhibition,[8],2.69% (inactive)
same,red/green cell ratio (normalised),[9],1.03 (inactive)
same,normalised cell number,[9]; [19],0.99
same,normalised cell number,[9]; [20],1.02
same,fold change,[11]; [21],0.938 (inactive)
same,fold change,[11]; [22],0.889
same,cell count,[11]; [23],10200
same,cell count,[11]; [24],10900
same,z-score,[12]; [25],-0.322 (inactive)
same,z-score,[12]; [26],0.837
same,viability,"[18]; at 0.000305 µM, OCI-C5x cells, with rucaparib 10 µM, 100% = cells with rucaparib alone",120% (inactive)
same,viability,"[18]; at 0.000305 µM, OCI-C5x cells, without rucaparib",106% (inactive)
same,viability,"[18]; at 0.000305 µM, OCI-P5x cells, with rucaparib 20 µM, 100% = cells with rucaparib alone",93.2% (active)
same,viability,"[18]; at 0.000305 µM, OCI-P5x cells, without rucaparib",92.5% (active)
same,viability,"[18]; at 0.00122 µM, OCI-C5x cells, with rucaparib 10 µM, 100% = cells with rucaparib alone",115% (inactive)
same,viability,"[18]; at 0.00122 µM, OCI-C5x cells, without rucaparib",113% (inactive)
same,viability,"[18]; at 0.00122 µM, OCI-P5x cells, with rucaparib 20 µM, 100% = cells with rucaparib alone",92.4% (active)
same,viability,"[18]; at 0.00122 µM, OCI-P5x cells, without rucaparib",95.7% (active)
same,viability,"[18]; at 0.00488 µM, OCI-C5x cells, with rucaparib 10 µM, 100% = cells with rucaparib alone",117% (inactive)
same,viability,"[18]; at 0.00488 µM, OCI-C5x cells, without rucaparib",112% (inactive)
same,viability,"[18]; at 0.00488 µM, OCI-P5x cells, with rucaparib 20 µM, 100% = cells with rucaparib alone",94.8% (active)
same,viability,"[18]; at 0.00488 µM, OCI-P5x cells, without rucaparib",102% (inactive)
same,viability,"[18]; at 0.0195 µM, OCI-C5x cells, with rucaparib 10 µM, 100% = cells with rucaparib alone",115% (inactive)
same,viability,"[18]; at 0.0195 µM, OCI-C5x cells, without rucaparib",103% (inactive)
same,viability,"[18]; at 0.0195 µM, OCI-P5x cells, with rucaparib 20 µM, 100% = cells with rucaparib alone",104% (inactive)
same,viability,"[18]; at 0.0195 µM, OCI-P5x cells, without rucaparib",104% (inactive)
same,viability,"[18]; at 0.0781 µM, OCI-C5x cells, with rucaparib 10 µM, 100% = cells with rucaparib alone",112% (inactive)
same,viability,"[18]; at 0.0781 µM, OCI-C5x cells, without rucaparib",113% (inactive)
same,viability,"[18]; at 0.0781 µM, OCI-P5x cells, with rucaparib 20 µM, 100% = cells with rucaparib alone",105% (inactive)
same,viability,"[18]; at 0.0781 µM, OCI-P5x cells, without rucaparib",107% (inactive)
same,viability,"[18]; at 0.313 µM, OCI-C5x cells, with rucaparib 10 µM, 100% = cells with rucaparib alone",102% (inactive)
same,viability,"[18]; at 0.313 µM, OCI-C5x cells, without rucaparib",104% (inactive)
same,viability,"[18]; at 0.313 µM, OCI-P5x cells, with rucaparib 20 µM, 100% = cells with rucaparib alone",101% (inactive)
same,viability,"[18]; at 0.313 µM, OCI-P5x cells, without rucaparib",109% (inactive)
same,viability,"[18]; at 1.25 µM, OCI-C5x cells, with rucaparib 10 µM, 100% = cells with rucaparib alone",114% (inactive)
same,viability,"[18]; at 1.25 µM, OCI-C5x cells, without rucaparib",118% (inactive)
same,viability,"[18]; at 1.25 µM, OCI-P5x cells, with rucaparib 20 µM, 100% = cells with rucaparib alone",111% (inactive)
same,viability,"[18]; at 1.25 µM, OCI-P5x cells, without rucaparib",109% (inactive)
same,viability,"[18]; at 5 µM, OCI-C5x cells, with rucaparib 10 µM, 100% = cells with rucaparib alone",121% (inactive)
same,viability,"[18]; at 5 µM, OCI-C5x cells, without rucaparib",114% (inactive)
same,viability,"[18]; at 5 µM, OCI-P5x cells, with rucaparib 20 µM, 100% = cells with rucaparib alone",97.2% (active)
same,viability,"[18]; at 5 µM, OCI-P5x cells, without rucaparib",108% (inactive)
same,luciferase signal,[13],64 AU (inactive)
